Experimental data reported in PubChem BioAssay (NCATS).
Inconclusive results are not listed. Where a call stands in place of a potency, no number is given. Activity calls are given as the source filed them. Calls come from the whole dose curve; as a rule, active = well fitted curve in the direction sought with a large enough effect; inconclusive = small, poorly fitted or top-dose-only effect, or another doubt; inactive = no such curve, though single readings can be large; an effect the other way counts as inactive or inconclusive.

Legend:
[1] = system: AA1029; assay: qHTS profiling for inhibitors of Plasmodium falciparum proliferation (AID 504749); note: nearly all actives have a fitted effect of over 60% in size; note: potency is the fitted concentration of half-maximal effect; conditions: P. falciparum in erythrocytes, SYBR Green DNA, 72 h; series mostly up to 12.8 µM
Outline: (§1)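 Readout was DNA-dye fluorescence from lysed cultures, ex 485/em 535 nm. Parasitized red cells had grown 72 h with compound; data scaled between 0.29 uM artemisinin and DMSO wells and corrected using vehicle-only plates.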

[2] = system: CP185; assay: as above; conditions: P. falciparum in erythrocytes, SYBR Green DNA, 72 h; series mostly up to 12.8 µM
Outline: as §1

[3] = system: CP252; assay: as above; conditions: P. falciparum in erythrocytes, SYBR Green DNA, 72 h; series mostly up to 12.8 µM
Outline: as §1

[4] = system: CP265; assay: as above; conditions: P. falciparum in erythrocytes, SYBR Green DNA, 72 h; series mostly up to 12.8 µM
Outline: as §1

[5] = system: CP286; assay: as above; conditions: P. falciparum in erythrocytes, SYBR Green DNA, 72 h; series mostly up to 12.8 µM
Outline: as §1

[6] = system: DFO2036; assay: as above; conditions: P. falciparum in erythrocytes, SYBR Green DNA, 72 h; series mostly up to 12.8 µM
Outline: as §1

[7] = system: ECU; assay: as above; conditions: P. falciparum in erythrocytes, SYBR Green DNA, 72 h; series mostly up to 12.8 µM
Outline: as §1

[8] = system: HB3; assay: as above; conditions: P. falciparum in erythrocytes, SYBR Green DNA, 72 h; series mostly up to 12.8 µM
Outline: as §1

[9] = biological target: ATP-dependent 6-phosphofructokinase (Trypanosoma brucei brucei) (UniProt O15648); assay: qHTS Assay to Find Inhibitors of T. brucei phosphofructokinase: hit validation (AID 492961)
Outline: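 Luminescence from ADP-Glo reports ADP generated as T. brucei PFK (1.25 nM) phosphorylates 0.5 mM fructose-6-phosphate using 0.1 mM ATP. Reactions ran 45 min at room temperature, pH 8.0.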

[10] = system: CP194; assay: qHTS profiling for inhibitors of Plasmodium falciparum proliferation (AID 504749); note: nearly all actives have a fitted effect of over 60% in size; note: potency is the fitted concentration of half-maximal effect; conditions: P. falciparum in erythrocytes, SYBR Green DNA, 72 h; series mostly up to 12.8 µM
Outline: as §1

[11] = system: CP201; assay: as above; conditions: P. falciparum in erythrocytes, SYBR Green DNA, 72 h; series mostly up to 12.8 µM
Outline: as §1

[12] = system: CP203; assay: as above; conditions: P. falciparum in erythrocytes, SYBR Green DNA, 72 h; series mostly up to 12.8 µM
Outline: as §1

[13] = system: CP211; assay: as above; conditions: P. falciparum in erythrocytes, SYBR Green DNA, 72 h; series mostly up to 12.8 µM
Outline: as §1

[14] = system: CP268; assay: as above; conditions: P. falciparum in erythrocytes, SYBR Green DNA, 72 h; series mostly up to 12.8 µM
Outline: as §1

[15] = system: CP291; assay: as above; conditions: P. falciparum in erythrocytes, SYBR Green DNA, 72 h; series mostly up to 12.8 µM
Outline: as §1

[16] = system: CP305; assay: as above; conditions: P. falciparum in erythrocytes, SYBR Green DNA, 72 h; series mostly up to 12.8 µM
Outline: as §1

[17] = system: CP325; assay: as above; conditions: P. falciparum in erythrocytes, SYBR Green DNA, 72 h; series mostly up to 12.8 µM
Outline: as §1

[18] = system: CP329; assay: as above; conditions: P. falciparum in erythrocytes, SYBR Green DNA, 72 h; series mostly up to 12.8 µM
Outline: as §1

[19] = system: DIV14; assay: as above; conditions: P. falciparum in erythrocytes, SYBR Green DNA, 72 h; series mostly up to 12.8 µM
Outline: as §1

[20] = system: DIV17; assay: as above; conditions: P. falciparum in erythrocytes, SYBR Green DNA, 72 h; series mostly up to 12.8 µM
Outline: as §1

Sequence of ATP-dependent 6-phosphofructokinase (Trypanosoma brucei brucei) (O15648 whole entry, looked up): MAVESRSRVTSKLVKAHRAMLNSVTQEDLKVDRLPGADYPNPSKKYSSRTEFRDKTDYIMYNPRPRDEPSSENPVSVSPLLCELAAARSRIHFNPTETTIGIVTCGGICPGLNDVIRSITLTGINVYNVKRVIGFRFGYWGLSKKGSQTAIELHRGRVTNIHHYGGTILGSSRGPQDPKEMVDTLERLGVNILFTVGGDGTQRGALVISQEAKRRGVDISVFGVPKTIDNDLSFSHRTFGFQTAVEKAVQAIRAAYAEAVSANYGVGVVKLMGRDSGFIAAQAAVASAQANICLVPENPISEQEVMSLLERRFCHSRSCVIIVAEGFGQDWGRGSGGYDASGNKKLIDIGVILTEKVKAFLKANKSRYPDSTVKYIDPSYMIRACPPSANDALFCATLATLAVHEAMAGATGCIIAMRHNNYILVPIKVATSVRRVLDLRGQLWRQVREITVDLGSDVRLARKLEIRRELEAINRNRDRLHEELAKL

| SMILES | Potency [1] | Potency [2] | Potency [3] | Potency [4] | Potency [5] | Potency [6] | Potency [7] | Potency [8] | outcome [9] | Potency [10] | Potency [11] | Potency [12] | Potency [13] | Potency [14] | Potency [15] | Potency [16] | Potency [17] | Potency [18] | Potency [19] | Potency [20] |
| --- | --- | --- | --- | --- | --- | --- | --- | --- | --- | --- | --- | --- | --- | --- | --- | --- | --- | --- | --- | --- |
| CC(=O)N(C[C@@H](C)C(=O)O)c1c(I)cc(I)c(N)c1I | inactive | inactive | inactive | inactive | inactive | inactive | inactive | inactive | – | – | – | – | – | – | – | – | – | – | – | – |
| CC(=O)OCC(=O)[C@@]1(O)[C@H](C)C[C@@H]2[C@H]3CCC4=CC(=O)C=C[C@]4(C)[C@]3(F)[C@@H](O)C[C@@]21C | inactive | inactive | inactive | inactive | inactive | inactive | inactive | inactive | inactive | inactive | inactive | inactive | inactive | inactive | inactive | inactive | inactive | inactive | inactive | inactive |
| Cc1cccc(C)c1NC(=O)[C@H](C)N | inactive | inactive | inactive | inactive | inactive | inactive | inactive | inactive | inactive | – | – | – | – | – | – | – | – | – | – | – |
| COc1ccc([C@@H]2CC(=O)c3c(O)cc(O[C@H]4O[C@@H](CO[C@H]5O[C@@H](C)[C@@H](O)[C@@H](O)[C@@H]5O)[C@@H](O)[C@@H](O)[C@@H]4O)cc3O2)cc1O | inactive | inactive | inactive | inactive | inactive | inactive | inactive | inactive | inactive | inactive | inactive | inactive | inactive | inactive | inactive | inactive | inactive | inactive | inactive | inactive |
| COc1ccc(C[C@@](C)(N)C(=O)O)cc1OC | inactive | inactive | inactive | inactive | inactive | inactive | inactive | inactive | – | inactive | inactive | inactive | inactive | inactive | inactive | inactive | inactive | inactive | inactive | inactive |
| COCC(=O)Nc1c(I)c(C(=O)NC[C@@H](O)CO)c(I)c(C(=O)N(C)C[C@@H](O)CO)c1I | inactive | inactive | inactive | inactive | inactive | inactive | inactive | inactive | inactive | inactive | inactive | inactive | inactive | inactive | inactive | inactive | inactive | inactive | inactive | inactive |
| CC[C@@H]1OC(=O)[C@H](C)[C@H](O[C@@H]2C[C@](C)(OC)[C@H](O)[C@H](C)O2)[C@H](C)[C@H](O[C@@H]2O[C@@H](C)C[C@@H](N(C)C)[C@@H]2O)[C@](C)(O)C[C@H](C)C(=NOCOCCOC)[C@H](C)[C@H](O)[C@]1(C)O | inactive | inactive | – | inactive | inactive | – | inactive | inactive | inactive | inactive | inactive | inactive | – | inactive | inactive | inactive | inactive | inactive | inactive | inactive |
| C=CC1=C(C(=O)O)N2C(=O)[C@@H](NC(=O)/C(=N\OCC(=O)O)c3csc(N)n3)[C@@H]2SC1 | inactive | inactive | inactive | inactive | inactive | inactive | inactive | inactive | – | inactive | inactive | inactive | inactive | – | inactive | inactive | inactive | inactive | inactive | inactive |
| CCC(=O)O[C@@]1(C(=O)SCF)[C@@H](C)C[C@H]2[C@@H]3C[C@@H](F)C4=CC(=O)C=C[C@@]4(C)[C@]3(F)[C@@H](O)C[C@]21C | – | – | – | – | inactive | – | – | – | inactive | inactive | inactive | inactive | inactive | inactive | inactive | inactive | inactive | inactive | – | – |
| CCC(=O)O[C@@H]1[C@H](C)O[C@H](O[C@H]2[C@@H](N(C)C)[C@H](O)[C@@H](O[C@@H]3[C@@H](CC=O)C[C@@H](C)[C@@H](O)/C=C\C=C/C[C@@H](C)OC(=O)C[C@@H](OC(=O)CC)[C@H]3OC)O[C@H]2C)C[C@]1(C)O | – | – | – | – | – | inactive | inactive | inactive | – | – | – | – | – | – | – | – | – | – | inactive | – |
| CNC[C@H](O)c1ccc(OC(=O)C(C)(C)C)c(OC(=O)C(C)(C)C)c1 | inactive | inactive | inactive | inactive | inactive | inactive | inactive | inactive | inactive | inactive | inactive | inactive | inactive | inactive | inactive | inactive | inactive | inactive | inactive | – |
| C[C@@H](C(=O)O)c1ccc(C(=O)c2ccccc2)s1 | inactive | inactive | inactive | inactive | inactive | inactive | inactive | inactive | inactive | inactive | inactive | inactive | inactive | inactive | inactive | inactive | inactive | inactive | inactive | inactive |
| COc1c(O[C@H]2O[C@@H](CO)[C@@H](O)[C@@H](O)[C@@H]2O)cc2c(c1OC)-c1ccc(SC)c(=O)cc1[C@H](NC(C)=O)CC2 | inactive | inactive | inactive | inactive | inactive | inactive | inactive | inactive | inactive | inactive | inactive | inactive | inactive | inactive | inactive | inactive | inactive | inactive | inactive | inactive |
| NC(=O)c1ccc[n+]([C@@H]2O[C@H](COP(=O)([O-])OP(=O)(O)OC[C@H]3O[C@@H](n4cnc5c(N)ncnc54)[C@@H](O)[C@@H]3O)[C@@H](O)[C@@H]2O)c1 | inactive | inactive | inactive | inactive | inactive | inactive | inactive | inactive | – | inactive | inactive | inactive | inactive | inactive | inactive | inactive | inactive | inactive | inactive | inactive |
| CCC[C@@H]1O[C@@H]2C[C@@H]3[C@H]4CCC5=CC(=O)C=C[C@@]5(C)[C@H]4[C@H](O)C[C@@]3(C)[C@@]2(C(=O)CO)O1 | 11.2 µM (active) | – | 11.2 µM (active) | – | – | – | 7.08 µM (active) | – | inactive | – | – | – | – | inactive | – | inactive | – | inactive | 9.53 µM (active) | – |
| NC(=O)c1cc[n+](CC2=C(C(=O)[O-])N3C(=O)[C@@H](NC(=O)Cc4cccs4)[C@@H]3SC2)cc1 | inactive | inactive | inactive | inactive | inactive | inactive | inactive | inactive | inactive | inactive | inactive | – | inactive | inactive | – | inactive | inactive | inactive | inactive | inactive |
| C[C@H](C(=O)O)c1cccc(Oc2ccccc2)c1 | inactive | inactive | inactive | inactive | inactive | inactive | inactive | inactive | inactive | inactive | inactive | inactive | inactive | inactive | inactive | inactive | inactive | inactive | inactive | inactive |
| CO[C@]1(NC(=O)C2SC(=C(C(N)=O)C(=O)O)S2)C(=O)N2C(C(=O)O)=C(CSc3nnnn3C)CS[C@H]21 (stereo partly specified) | inactive | inactive | inactive | inactive | inactive | inactive | inactive | inactive | inactive | inactive | inactive | inactive | inactive | inactive | inactive | inactive | inactive | inactive | inactive | inactive |
| CO[C@H]1[C@H](O[C@H]2O[C@@H](C)[C@@H](O[C@@H]3C[C@](C)(O)[C@H](OC(=O)CC(C)C)[C@H](C)O3)[C@@H](N(C)C)[C@@H]2O)[C@@H](CC=O)C[C@@H](C)[C@@H](O)/C=C\C=C/C[C@@H](C)OC(=O)C[C@H]1OC(C)=O | – | – | – | – | – | – | – | – | inactive | – | – | – | – | – | – | – | – | – | – | – |
| CC(=O)C[C@H](c1ccc([N+](=O)[O-])cc1)c1c(O)c2ccccc2oc1=O | inactive | inactive | inactive | inactive | inactive | inactive | inactive | inactive | – | inactive | inactive | inactive | inactive | inactive | inactive | inactive | inactive | inactive | inactive | inactive |
| C[C@@H]1Cc2ccccc2N1NC(=O)c1ccc(Cl)c(S(N)=O)c1 (stereo partly specified) | inactive | inactive | inactive | inactive | inactive | inactive | inactive | inactive | inactive | inactive | inactive | inactive | inactive | inactive | inactive | inactive | – | inactive | inactive | inactive |
| CC[C@H](CO)NCCN[C@@H](CC)CO | inactive | inactive | inactive | inactive | inactive | inactive | – | inactive | inactive | inactive | inactive | inactive | inactive | inactive | inactive | inactive | inactive | inactive | inactive | inactive |
| Clc1ccc(CC[C@H](Cn2ccnc2)Sc2c(Cl)cccc2Cl)cc1 | – | – | – | – | – | – | 3.55 µM (active) | 3.55 µM (active) | – | 6.42 µM (active) | – | 6.42 µM (active) | – | – | 5.73 µM (active) | – | – | 6.42 µM (active) | 3.22 µM (active) | 4.05 µM (active) |
| CC[C@H](Cc1c(I)cc(I)c(N)c1I)C(=O)O | inactive | inactive | inactive | inactive | inactive | inactive | inactive | inactive | inactive | inactive | inactive | inactive | inactive | inactive | inactive | inactive | inactive | inactive | inactive | inactive |
